Source: PubChem BioAssay AID588773 (The Scripps Research Institute Molecular Screening Center, 2011)
Activity calls are given as the source filed them.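 Rule for the calls: active = inhibition of plasma PAF acetylhydrolase at a set limit or more at 0.1 µM, with tenfold selectivity over all off-targets; inactive = inhibition below the limit or weaker selectivity.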

Assay: competitive ABPP of pPAFAH versus proteome off-targets – biochemical, gel-based, FP-Rh fluorescence, mouse, HTS hit compounds, selectivity assay for pPAFAH inhibitor project, late-stage follow-up (AID 588773)
Settings: MW 32 kDa protein, at 10 µM

Compound | outcome
O=C(Oc1nsnc1N1CCOCC1)N1CCOCC1 | inactive
O=C(CCCSc1ccc(Cl)cc1)Nc1cc(S(=O)(=O)N2CCOCC2)ccc1O | inactive
O=C(Oc1ccc(-c2ccccc2)cc1)N1CCCCC1 | inactive
O=C(Oc1ccc(-c2ccccc2)cc1)N1CCOCC1 | inactive
CCCCOC(=O)c1ccc(OC(=O)N2CCOCC2)cc1 | inactive
O=C(Oc1ccc(Oc2ccccc2)cc1)N1CCC(O)CC1 | inactive
O=C(/C=C/c1cccs1)c1cc(Br)ccc1OC(=O)N1CCOCC1 | inactive
